PrPC TRFRET: inhibitors of human cell surface prion protein PrPC, primary screen, cell-based, TR-FRET; Major prion protein (Homo sapiens), P04156; TR-FRET read-out; inhibition, % at 13.8 µM; 370,000 tested, 0.43% active; AID 720596, 2013; in the data active = inhibition above about 24%; note: 0% = median of the test wells and 100% = reference compound wells
GDH-TPI counter: GDH-TPI coupling enzyme inhibitors, primary screen, artefact control for M. tuberculosis FBA inhibitor project, biochemical, absorbance, full deck. 360,000 tested, 1.2% active. inhibition, % at 4.8 µM. GDH-TPI coupled enzyme counterscreen, NADH absorbance. AID 588335, 2011; in the data active = inhibition above about 30%;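 note: 0% = DMSO wells and 100% = wells lacking the enzyme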
Yp Topo-I inh: Yersinia pestis topoisomerase I inhibitors, primary screen, biochemical, cleavage product accumulation, plate reader, single point | activity, % at 10 µM | 360,000 tested, 0.064% active | AID 504884, 2011 | Y. pestis Topo-I cleavage product accumulation; in the data active = activity above about 50%, passing the limit was not always enough
Mtb FBA inh: Mtb FBA enzyme inhibitors, primary screen, biochemical, fluorescence, strain H37Rv; Fructose-bisphosphate aldolase (Mycobacterium tuberculosis (strain ATCC 25618 / H37Rv)), …; purified M. tuberculosis FBA, fluorescence read-out; inhibition, % at 1 µM; 360,000 tested, 2.3% active; AID 588726, 2011; in the data active = inhibition above about 27%;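 note: 0% = vehicle and 100% = reference inhibitor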
TcdB GH inh: TcdB glycohydrolase inhibitors, primary screen, biochemical, single point, plate reader. 350,000 tested, 0.24% active. TcdB glycohydrolase enzymatic assay. Toxin B (Clostridioides difficile), P18177. inhibition, % at 9.99 µM; in the data active = inhibition above about 10%
Numbers without * were called inactive; / = no result given; + = active, no number. In the library only some 3.2% were active in any assay of this set; here they are far more common.

SMILES | PrPC TRFRET | GDH-TPI counter | Yp Topo-I inh | Mtb FBA inh | TcdB GH inh
COCCCNC(=O)/C(C#N)=C/c1c(N2CCN(C)CC2)nc2ccccn2c1=O | -15.4 | 2.0 | -7.9 | 139.5* | 1.1
CC(=O)Nc1ccc(NC(=O)c2nc(S(=O)(=O)Cc3cccc(C)c3)ncc2Cl)cc1 | 70.9* | 11.3 | -3.6 | -1.4 | 1.3
c1ccc(-n2cnc3ccccc32)nc1 | 11.1 | 4.5 | 4.4 | -0.3 | -9.1
O=C(Nc1nc2cc3c(cc2s1)OCCO3)c1cccc(N2C(=O)CCC2=O)c1 | -2.9 | 31.2* | -4.2 | 4.2 | 1.5
Cc1ccccc1OCCCn1cc(C(=O)C(=O)N2CCOCC2)c2ccccc21 | -11.4 | 11.1 | 32.8 | 152.4* | 1.2
CCc1ccc(Nc2n[n+](-c3ccccc3)c(-c3ccc(SC)cc3)s2)cc1 | -9.0 | 11.9 | -5.5 | -1.2 | -0.6
COC(=O)C1(C)CCc2cc(OC)ccc2C1=O (stereo unspecified) | -4.4 | -4.8 | -0.2 | -1.4 | /
Cc1ccc(S(=O)(=O)Nc2ccc3c(c2)C(=O)N([C@H](C)CO)C[C@H](C)[C@H](CN(C)S(=O)(=O)c2ccccc2)OCCCC[C@H](C)O3)cc1 | / | / | / | / | 1.5
CN1CCSc2ccc(C(=O)NCc3ccccc3F)cc21 | 16.6 | 4.3 | 2.9 | 137.3* | -0.2
CCNC(=O)[C@@H]1[C@@H](CO)[C@@H]2Cn3c(ccc(-c4ccccc4F)c3=O)[C@H]1N2C(=O)CC | / | / | / | / | 0.0
Cc1cc(N/N=C/c2ccc(O)cc2O)nc(-n2nc(C)cc2C)n1 | 16.0 | 35.9* | -4.9 | -0.4 | /
C[C@H]1CN([C@@H](C)CO)C(=O)c2cccc(NC(=O)c3cnccn3)c2O[C@@H]1CN(C)S(C)(=O)=O | / | / | / | / | 0.0
CN(C)c1ccc(/C=N/NC(=O)c2ccc3nc[nH]c3c2)cc1 | -6.5 | 56.1* | -6.2 | -1.3 | -0.8
Cc1ccc(OCC(=O)Oc2cccc(C)c2)cc1 | 7.0 | -3.0 | 7.3 | 1.4 | 0.8
C=CCNc1oc(-c2ccc(OCC)cc2)nc1C#N | 13.6 | 17.5 | 0.0 | 128.5* | 2.5
C[C@@H]1CN([C@@H](C)CO)C(=O)c2cc(NC(=O)CCCN(C)C)ccc2O[C@@H]1CN(C)S(C)(=O)=O | / | / | / | / | -0.6
O=C(N/N=C\c1ccc(Sc2ccccn2)o1)c1cccc(Br)c1 | 2.9 | 32.3* | -4.4 | -0.6 | /
O=C(C[C@@H]1C[C@H]2c3cc(NC(=O)Nc4ccc(F)cc4)ccc3O[C@H]2[C@H](CO)O1)NCC(F)(F)F | / | / | / | / | 0.0
CCCC#Cc1cnc2c(c1)C(=O)N([C@H](C)CO)C[C@@H](C)[C@H](CN(C)C(=O)Cc1ccncc1)O2 | / | / | / | / | -0.1
COCc1c(C(=O)Nc2nnc(C3CC3)s2)oc2ccccc12 | 6.1 | 44.0* | -5.2 | -1.2 | -4.7
COc1ccc(/C=N/Nc2cc(=O)n(C)c(=O)n2C)cc1OC | -4.2 | 34.0* | 3.0 | 12.6 | 0.2
O=C(C[C@@H]1CC[C@H]2[C@@H](COC[C@H](O)CN2Cc2ccc(F)cc2)O1)NCc1ccncn1 | / | / | / | / | 0.3
CCN(CC)c1ccc(C=Nc2ccccc2C)c(O)c1 | -3.7 | 37.4* | -2.6 | 2.5 | 0.5
C=CCNc1nc(N)c([N+](=O)[O-])c(Nc2ccccc2OC)n1 | -11.2 | 19.8 | -8.4 | 2.6 | 0.7
CCOC(=O)N1CCN(/C=C(\C#N)c2nc3ccccc3s2)CC1 | 0.0 | 34.6* | 8.9 | 1.4 | /
SMILES | PrPC TRFRET | GDH-TPI counter | Yp Topo-I inh | Mtb FBA inh | TcdB GH inh
Nc1ccc(OCCCc2c(N)nc(N)nc2N)cc1 | -2.3 | -3.8 | -16.7 | 2.1 | 11.8*
COc1ccc(NC(=O)N(C)C[C@@H]2Oc3c(NS(=O)(=O)c4cn(C)cn4)cccc3C(=O)N([C@@H](C)CO)C[C@@H]2C)cc1 | / | / | / | / | 0.2
N#C/C(=C(\O)Cc1ccccc1)c1nc2ccccc2[nH]1 | 5.4 | 5.7 | 0.4 | 3.0 | /
Nc1c(C(=O)NCc2ccco2)c2nc3ccccc3nc2n1Cc1ccccc1 | -2.2 | 8.4 | 19.0 | 112.4* | /
COc1ccc(/C=C(\NC(=O)c2ccccc2)C(=O)N/N=C/c2ccncc2)cc1 | -10.4 | 49.5* | 1.2 | 0.1 | 1.3
C[C@H]1CCCCO[C@H](CN(C)Cc2ccccc2)[C@@H](C)CN([C@@H](C)CO)C(=O)c2cc(NS(=O)(=O)c3ccc(F)cc3)ccc2O1 | / | / | / | / | 1.3
COc1cc2c(ccc3cc(OC)c(OC)c(O)c32)cc1O | 3.8 | -1.0 | -6.4 | 5.6 | 3.7
O=S1(=O)CC/C(=N/Nc2ccccn2)c2cc(F)ccc21 | 3.1 | 32.9* | 1.3 | 0.7 | 0.1
Nc1nc(N)c(N=O)c(OCC2CCCCC2)n1 | -12.7 | 34.3* | -9.9 | 0.5 | -1.1
Cc1nc(Cl)cc(N/N=C/c2ccc(O)cc2O)n1 | -2.3 | 59.4* | -8.2 | 0.9 | -1.6
COc1ccc(N=Cc2c(O)n(C)c(=O)n(C)c2=O)cc1 | 12.5 | 26.2 | 2.8 | 1.4 | 1.8
O=C(C[C@H]1C=C[C@@H](NC(=O)C2CC2)[C@@H](CO)O1)NCC1CC1 | / | / | / | / | -0.7
O=c1[nH]ncc(N/N=C\c2cccnc2)c1Cl | -13.1 | 42.6* | -4.2 | 1.8 | 0.7
O=C(CN1CCN(Cc2ccccc2)CC1)N/N=C/C=C/c1ccco1 | -8.3 | 33.5* | 1.7 | 0.3 | /
COc1cc(/C=N/NC(=O)c2ccccc2)ccc1O | -0.1 | 18.0 | -2.9 | -1.8 | -17.1
CCN(CC)c1ccc(/C=N/NC(=O)c2cc3ccccc3[nH]2)cc1 | 9.1 | 32.5* | 5.8 | 9.6 | -1.8
CCCCCCC[n+]1ccc(-c2cc[n+](CCCCCCC)cc2)cc1 | -61.6 | 4.9 | 12.3 | 2.4 | 1.0
CC(C)(C)c1nnc(N/N=C/c2cc(Br)ccc2O)n(N)c1=O | -5.2 | 33.3* | 19.1 | -1.1 | /
Cc1c(CC(=O)NCC(=O)NCC(=O)O)c(=O)oc2cc3c(cc12)CCC(C)(C)O3 | -4.4 | 21.9 | -5.9 | 194.0* | -0.7
Cc1ccc2c(c1)COc1c3ccc(C(=O)NCCO)cc3nn1-2 | -19.9 | 16.4 | 2.4 | 32.3* | -1.8
Cc1ccccc1CN(C)C[C@@H]1OCc2cnnn2CCCC(=O)N([C@@H](C)CO)C[C@@H]1C | / | / | / | / | 0.1
O=C(Nc1ccc(F)cc1)N1C[C@H]2[C@@H](c3ccccc31)[C@@H](CO)N2C(=O)c1ccccn1 | / | / | / | / | 1.5
COc1ccc(/C=N/Nc2nnc(-c3ccccc3)c(=O)[nH]2)cc1 | 0.9 | 35.4* | 19.4 | -4.0 | /
COc1ccc(-c2cc3ccc(O)cc3oc2=O)cc1 | -13.2 | 26.8 | -0.1 | + | 0.5
COc1cc(N/C=C(\C(C)=O)c2ccccc2)cc(OC)c1 | / | 43.7* | -2.7 | -3.0 | /
O=C(NCc1ccncc1)[C@@H]1CCCN1C(=O)[C@@H]1CCCN1 | -6.3 | / | / | / | 12.1*

Screening results: PubChem, several laboratories
